Source: PubChem BioAssay (NCATS)
A number with no mark means an inactive call. How the calls were made is not given here.

Test system: HIV-1 nucleocapsid protein NCp7 (binding to TG oligonucleotide)
Test: HIV Nucleocapsid (AID 346);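 further: potency is for inhibitors that block NC binding and lower polarization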
Conditions: HIV-1 NC / fluorescein-TGTGTGTG probe, fluorescence polarization
In short: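 HIV-1 NC (100 nM) binding to fluorescein-labelled ssDNA TG4xF (10 nM) in Hepes pH 7.5, 250mM NaCl, 1uM ZnCl2, TCEP and 2-mercaptoethanol; compounds pin-transferred, 1 hr room temperature, fluorescence polarization read on CCD imager.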
Potency means the concentration at half of the fitted maximal effect.

| Structure (SMILES) | Potency |
| --- | --- |
| Cc1noc(C)c1C(=O)N1CCC2(CCCN(c3ccccn3)C2)CC1 | > 20 µM |
| COC(=O)N1CCC2(CCCN(c3cccc(-c4ccccc4)c3)C2)CC1 | > 20 µM |
| CC(=O)N1CCC2(CC1)CCN(c1ccc(-c3ccccc3)cc1)CC2 | > 20 µM |
| CC(=O)NCCNc1ncncc1-c1ccccc1C(F)(F)F | > 20 µM |
| COc1ccc(C(=O)N2CCC3(CCN(Cc4cc(C(F)(F)F)cc(C(F)(F)F)c4)CC3)CC2)cc1 | > 20 µM |
| CN(Cc1ccco1)c1ncncc1-c1ccc2c(c1)OCO2 | > 20 µM |
| CC(=O)NCCNc1ncnc2ccc(-c3ccc4c(c3)OCO4)cc12 | > 20 µM |
| O=C(c1cc(C(F)(F)F)cc(C(F)(F)F)c1)N1CCC2(CC1)CN(c1ncccn1)C2 | > 20 µM |
| Cn1cccc1C(=O)N1CCC2(CC1)CCN(c1ccncc1)CC2 | > 20 µM |
| CNc1ncncc1-c1c(C)noc1C | > 20 µM |
| O=C(c1cnccn1)N1CCC2(CCCN(c3ccncc3)C2)CC1 | > 20 µM |
| CN(Cc1ccco1)c1ccnc(-c2ccccc2C(F)(F)F)n1 | > 20 µM |
| O=c1c(-c2ccc(F)cc2)nc2cnc(N3CCOCC3)nc2n1-c1ccccc1 | > 20 µM |
| COc1ccccc1CNc1nc(-c2ccc(N(C)C)cc2)nc2ccccc12 | > 20 µM |
| COCC(=O)N1CCC2(CCCN(c3ccccn3)C2)CC1 | > 20 µM |
